Inconclusive results are not listed. A number with no mark means an inactive call. Activity calls are given as the source filed them. The call rests on the fitted dose curve; in most records, active means well fitted inhibition curve with a large enough effect; inconclusive means small, poorly fitted or top-dose-only effect; inactive means no such curve, though single readings can be large or run the other way.
Each compound was assayed on Zika virus NS2B-NS3 protease (linked construct) (assay: Primary screen NINDS Rhodamine qHTS for Zika virus inhibitors (AID 1347160; further: nearly all actives have a fitted effect of over 55% in size)). Conditions: purified NS2B-NS3 protease, Rhodamine110 substrate fluorescence; series mostly up to 33.1 µM; activity change, negative = inhibition: at the top concentration.
In short: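 Single-chain NS2B-NS3 protease, 25 nM, pH 8.0; compounds preincubated 15 min. Activity: Rhodamine110 release from 1.5 microM substrate over 15 min, room temperature, data fitted to 4-parameter Hill.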
In the case of CC(C)Oc1ccc(-c2nc(-c3cccc4c3CCC4NCCC(=O)O)no2)cc1C#N (stereo not given), the “activity change, negative = inhibition” value is reported as 20.1% [at 57.1 µM]. C[C@@H]1C[C@H]2OC(=O)[C@@]3(C)CCC[C@](C)(C23)[C@@]1(O)CCC1=CC(=O)OC1O (stereo not given in full) was tested, and the “activity change, negative = inhibition” value was -27.4%. For C[C@H]1CCN2C[C@]34C[C@@]5(C(=O)Nc6c5ccc5c6OC=CC(C)(C)O5)C(C)(C)C3C[C@]12C(=O)N4C (stereo not given in full), the “activity change, negative = inhibition” value was -11.3%. CC(=O)/C=C/C1(O)C(C)CC(O[C@@H]2O[C@H](CO)[C@@H](O)[C@H](O)[C@H]2O)CC1(C)C (stereo not given in full) was tested, and the “activity change, negative = inhibition” value was -25.7%. For CCCc1[nH]nc2c1C(c1cc(Cl)cc(Cl)c1O)C(C#N)=C(N)O2 (stereo not given), the “activity change, negative = inhibition” value was 6.09% [at 57.1 µM]. In the case of O=C(N[C@@H]1CC[C@@H](c2cccc(F)c2F)CN(CC(F)(F)F)C1=O)N1CCC(n2c(=O)[nH]c3ncccc32)CC1, the “activity change, negative = inhibition” value is reported as -7.05% [at 57.1 µM]. In the case of C[C@@H]1O[C@@H](O[C@H]2[C@@H]3C=CO[C@@H](O[C@@H]4O[C@H](CO)[C@@H](O)[C@H](O)[C@H]4O)[C@@H]3[C@@]3(CO)O[C@@H]23)[C@H](OC(=O)/C=C/c2ccc(O)cc2)[C@H](O)[C@H]1O, the “activity change, negative = inhibition” value is reported as 5.08% [at 15.1 µM]. In the case of Cn1c2ccc(NC(=O)c3ccccc3)cc2c(=O)n2nc(C(=O)O)cc12, the “activity change, negative = inhibition” value is reported as -4.91%. CC/C=C\C(O)C(O)C1=C(C)C(=O)C2(O1)C(=O)NC(OC)(C(=O)c1ccccc1)C2O (stereo not given) was tested, and the “activity change, negative = inhibition” value was -25.8%. In the case of C[C@@H]1O[C@@H](O[C@H]2[C@H](O)[C@@H](O)[C@H](OC(=O)[C@]34CCC(C)(C)C[C@H]3C3=CCC5[C@@]6(C)CC[C@H](O[C@@H]7O[C@H](C(=O)O)[C@@H](O)[C@H](O)[C@H]7O)C(C)(C)C6CC[C@@]5(C)[C@]3(C)CC4)O[C@@H]2CO)[C@H](O)[C@H](O)[C@H]1O (stereo not given in full), the “activity change, negative = inhibition” value is reported as -23.4% [at 15.1 µM]. For CC(=O)O[C@@H]1C(O)C[C@@]2(C)C(CC[C@@H](C)C23Cc2c(O)cc4c(c2O3)CNC4=O)C1(C)C (stereo not given in full), the “activity change, negative = inhibition” value was 4.7%. COc1cc2nc(=NC(=O)c3cccnc3)n3c(c2cc1OC)NCC3 was tested, and the “activity change, negative = inhibition” value was 2.47% [at 57.1 µM]. With C=C(C(=O)O)[C@H]1C[C@]2(C)C(=O)CC[C@]23O[C@H]1C[C@@H]3C the “activity change, negative = inhibition” value was 29.4% [at 57.1 µM]. OC[C@H]1O[C@@H](OCCc2ccccc2)[C@H](O)[C@@H](O)[C@@H]1O was tested, and the “outcome” value was “inactive”. OCC1=C[C@@H](O)[C@@H]2C=CO[C@@H](O[C@@H]3O[C@H](CO)[C@@H](O)[C@H](O)[C@H]3O)[C@H]12 was tested, and the “activity change, negative = inhibition” value was 0.49%. With C=C1C(O)CCC2(C)CC3(OC)OC(=O)C(C)=C3CC12 (stereo not given) the “activity change, negative = inhibition” value was -22.5% [at 57.1 µM]. For O=c1[nH]ccc2nc(-c3ccc(CN4CCC(c5nc(-c6ccccn6)n[nH]5)CC4)cc3)c(-c3ccccc3)cc12, the “activity change, negative = inhibition” value was 4.44% [at 57.1 µM]. In the case of COc1ccc(OC)c(C2C(C#N)=C(N)Oc3n[nH]c(-c4ccc5ccccc5c4)c32)c1 (stereo not given), the “activity change, negative = inhibition” value is reported as 16.1% [at 57.1 µM]. For CC[C@@H]1C(=O)O[C@]23C=C[C@@H]4C(C(=O)OC)=CO[C@H](O[C@@H]12)[C@@H]43, the “outcome” value was “inactive”. For COc1ccc(-n2c(=O)[nH]c3cc(C(=O)NCc4ccc(Cl)cc4)sc3c2=O)nc1OC, the “activity change, negative = inhibition” value was 4.82% [at 57.1 µM]. C=C(C)[C@@H]1CC[C@]2(C)CC[C@]3(C)C(CCC4[C@@]5(C)CC[C@H](O)C(C)(C)C5CC[C@]43C)C12 (stereo not given in full) was tested, and the “activity change, negative = inhibition” value was 14.4%. CC(=O)OC/C(=C/C(=O)O)CC[C@@H]1C(C)=CC(=O)[C@@H]2C(C)(C)CCC[C@@]12C was tested, and the “activity change, negative = inhibition” value was 6.72%. In the case of Cc1ccc2nc(NC(=O)CSc3nc4c(c(=O)n3-c3ccc(F)cc3)SCC4)sc2c1, the “activity change, negative = inhibition” value is reported as 40.1% [at 57.1 µM]. For CC1C2=CC(=O)OC2(O)CC2C1CCC1C(C)(C)CCC(O)C21C (stereo not given), the “activity change, negative = inhibition” value was -6.48%. In the case of C/C=C/C=C/C(O)=C1/C(=O)[C@]2(C)C(=O)[C@@](C)(O)[C@H]1[C@H]([C@@]1(C)OC(=O)C(C)=C1O)[C@H]2C(=O)CC/C=C/C, the “activity change, negative = inhibition” value is reported as -20.8%. CC(C)(O)C1CC=C(C(=O)OC[C@H]2O[C@@H](OC(=O)C3=CCC(C(C)(C)O)CC3)[C@H](O)[C@@H](O)[C@@H]2O)CC1 (stereo not given in full) was tested, and the “activity change, negative = inhibition” value was -16.3%. C=C1Cc2c(Cl)cc3[nH]c4c5c3c2[C@@]2(O)[C@@H]1C[C@@H]2C(C)(C)O[C@H]5C1CC[C@@]2(O)[C@@]35O[C@@H]3[C@H]3OC(C)(C)[C@H]3O[C@H]5CC[C@]2(C)[C@@]41C (stereo not given in full) was tested, and the “activity change, negative = inhibition” value was -14.9% [at 15.1 µM]. For COC(=O)[C@H](c1ccccc1Cl)N1CCC2SC(=O)C=C2C1 (stereo not given in full), the “activity change, negative = inhibition” value was -1.72% [at 57.1 µM]. C=C1C(=O)OC[C@H]2C(C(=O)O)=CC3CC(C)(C)C[C@@]132 (stereo not given in full) was tested, and the “outcome” value was “inactive”. CC1OC(OC2C(OC(=O)[C@]34CCC(C)(C)C[C@H]3C3=CCC5[C@@]6(C)CC[C@H](OC7OC(C(=O)O)C(O)C(O)C7O)C(C)(C)C6CC[C@@]5(C)[C@]3(C)CC4O)OC(CO)C2O)C(O)C(O)C1OC1OCC(O)C(O)C1O (stereo not given in full) was tested, and the “outcome” value was “inactive [at 15.1 µM]”.

From PubChem BioAssay (NCATS)
On the % scale 0 is the no-effect control and ±100 the full control effect.
